# Rv3671c protease – Rv3671c (M. tuberculosis) protease inhibition | P9WHR9 | inhibition, % at 5.96 µM | 320,000 compounds, 0.048% hits | AID 2606; in the data active means inhibition above about 38%;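 further: extracellular domain of Rv3671c used as enzyme; 0% = enzyme with DMSO and 100% = no enzyme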
# RecA splice inh – inhibitors of M. tuberculosis RecA intein splicing | P9WHJ3 | cell-free RecA intein splicing, fluorescence | inhibition, % (concentration not given with the values) | 290,000 compounds, 0.75% hits; in the data active means inhibition above about 30%;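 further: 0% = vehicle wells and 100% = reference inhibitor control wells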
# Target sequence (P9WHJ3 whole entry, looked up, canonical isoform): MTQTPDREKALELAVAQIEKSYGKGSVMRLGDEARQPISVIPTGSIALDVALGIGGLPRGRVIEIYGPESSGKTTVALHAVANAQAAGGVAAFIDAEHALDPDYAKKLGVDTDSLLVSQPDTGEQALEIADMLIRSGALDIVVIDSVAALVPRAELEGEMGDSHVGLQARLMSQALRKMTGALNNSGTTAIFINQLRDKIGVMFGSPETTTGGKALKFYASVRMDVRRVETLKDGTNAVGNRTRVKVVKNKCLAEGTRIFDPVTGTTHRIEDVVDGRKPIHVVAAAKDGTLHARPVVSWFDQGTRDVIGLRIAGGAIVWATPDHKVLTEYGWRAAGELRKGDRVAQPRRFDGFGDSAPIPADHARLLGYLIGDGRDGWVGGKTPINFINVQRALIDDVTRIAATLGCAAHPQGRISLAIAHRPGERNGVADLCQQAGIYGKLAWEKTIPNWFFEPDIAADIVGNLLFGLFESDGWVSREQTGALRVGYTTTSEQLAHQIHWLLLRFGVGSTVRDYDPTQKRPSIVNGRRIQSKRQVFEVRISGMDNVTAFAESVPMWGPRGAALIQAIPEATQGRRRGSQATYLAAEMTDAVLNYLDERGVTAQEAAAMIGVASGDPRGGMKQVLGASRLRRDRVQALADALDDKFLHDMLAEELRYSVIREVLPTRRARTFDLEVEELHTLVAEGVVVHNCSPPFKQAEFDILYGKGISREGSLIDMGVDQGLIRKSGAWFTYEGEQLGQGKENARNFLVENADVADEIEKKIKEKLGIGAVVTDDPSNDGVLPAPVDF
# FBA Mtb inh – Mtb fructose-bisphosphate aldolase inhibition. P9WQA3. 360,000 compounds, 2.3% hits. AID 588726. inhibition, % at 1 µM. purified M. tuberculosis FBA, fluorescence read-out; in the data active means inhibition above about 27%;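 further: 0% = vehicle and 100% = reference inhibitor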
# GDH-TPI counter-1 – inhibits GDH-TPI coupling enzymes, artifact for Mtb FBA screen | GDH-TPI coupled enzyme counterscreen, NADH absorbance | inhibition, % at 4.8 µM | 360,000 compounds, 1.2% hits | AID 588335; in the data active means inhibition above about 30%;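 further: 0% = DMSO wells and 100% = wells lacking the enzyme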
# Mtb betalactam – beta-lactam sensitization of Mtb H37Rv. M. tuberculosis H37Rv growth with meropenem, percent inhibition. inhibition, % at 25 µM. 330,000 compounds, 0.27% hits;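 further: growth measured after seven days incubation then overnight dye step; 0% = bacteria only wells and 100% = bacteria with antibiotic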
# Mtb UGM inh – inhibitors of M. tuberculosis UDP-galactopyranose mutase | purified UGM, fluorescence polarization probe displacement | inhibition, % at 10 µM | 320,000 compounds, 0.06% hits | AID 504406; in the data active means inhibition above about 10%, passing the limit was not always enough
# Mtb FBA confirm – Mtb FBA inhibition, confirmed | 5,600 compounds, 78% hits | shares compounds with FBA Mtb inh | inhibition, % at 1 µM | purified M. tuberculosis FBA, fluorescence read-out; in the data active means inhibition above about 27%;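 further: 0% = vehicle wells and 100% = reference inhibitor wells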
# GDH-TPI counter-2 – counter-screen for M. tuberculosis FBA inhibitors: GDH-TPI coupled enzyme inhibition | shares compounds with FBA Mtb inh | GDH-TPI coupled enzyme counterscreen, fluorescence | inhibition, % at 1 µM | 5,600 compounds, 81% hits | AID 652141; in the data active means inhibition above about 10%
# GDH-TPI DR – inhibits GDH-TPI coupling enzymes in dose response | shares compounds with FBA Mtb inh | GDH-TPI coupled enzyme assay, fluorescence, artifact counterscreen | AID 652145 | IC50, µM | 170 compounds, 79% hits
# Starred values were filed as active, the others as inactive; ? = inconclusive; · = no result given; + = active, no number. Compounds with a hit are over-represented: about 4% of the library has one in this group of screens. Unless noted, how the calls were made is not given here.
SMILES,Rv3671c protease,RecA splice inh,FBA Mtb inh,GDH-TPI counter-1,Mtb betalactam,Mtb UGM inh,Mtb FBA confirm,GDH-TPI counter-2,others
COCCCn1c(=O)/c(=C/c2ccccc2OC(F)F)s/c1=C(\C#N)C(=O)NCCOC,·,·,1,18,·,·,·,·,
O=C(N/N=C/c1ccc(N2CCOCC2)cc1)c1ccccc1NS(=O)(=O)c1cccs1,7,-4,44*,38*,9,3,+,+,
O=C(CS(=O)(=O)c1ccccc1)c1cc2ccccc2oc1=O,4,2,0,8,5,1,·,·,
O=S(=O)(c1ccc(F)cc1)N1CN2CCN(C2)C1,-12,-6,30*,14,1,-1,5,-1,
COc1ccc(/C=C/C(=O)NC(=S)NNC(=O)c2cc(OC)c(OC)c(OC)c2)cc1,3,1,-1,18,-1,1,·,·,
Cc1oc2cc(O)ccc2c(=O)c1Oc1ccc(F)cc1,-6,-2,103*,15,5,0,0,-5,
Cc1ccc(-c2cnc(-c3ccccc3C(=O)O)o2)cc1,-10,2,70*,0,-10,3,11,-3,GDH-TPI DR=1.6*
CC(=O)Nc1cc(-c2ccc(C(=O)N3CCOCC3)cc2)cn2c(-c3ccc(S(C)(=O)=O)cc3)cnc12,·,·,28*,11,·,·,+,+,
COc1ccc(-c2cc(-c3ccc(Cl)cc3)c(C#N)c(SCC(=O)O)n2)cc1,-39,-3,47*,17,3,3,53*,37*,
C=CCn1cc(C(=O)OCC)c(=O)c2cc(F)c(F)cc21,-2,·,2,1,-1,-3,·,·,
CCOC(=O)Cn1nc(C)n(-c2ccccc2)c1=O,-7,-1,0,10,-4,-3,·,·,
CCOC(=O)C1=C(C)NC2=C(C(=O)CC(C)(C)C2)C1c1ccc(N(C)C)cc1 (stereo not given),-3,2,0,3,-9,1,·,·,
CC/C(C)=N/N1C(=O)c2ccccc2NC1(C)CC (stereo not given),5,-4,38*,9,-8,1,115*,127*,
CC(=O)O[C@]1(C(C)=O)CC[C@H]2[C@@H]3C=CC4=CC(=O)C=C[C@]4(C)[C@H]3CC[C@@]21C,-3,5,4,9,-2,4,·,·,
C/C(=N\NC(=O)c1c(Cl)cnn1C)c1ccc(NC(=O)c2ccc(Br)o2)cc1,·,0,-3,18,0,1,·,·,
O=C(N/N=C/c1ccco1)c1cc(C2CC2)[nH]n1,-5,-2,1,-5,-8,0,·,·,
NC(=O)CC(NC(=O)c1cccc(Br)c1)c1ccc(NC2CCN(Cc3ccccc3)CC2)c([N+](=O)[O-])c1 (stereo not given),-10,-2,1,4,-6,3,·,·,
O=c1ccc(-c2ccccc2)nn1Cc1ccc(F)cc1,-2,-3,0,8,?,1,·,·,
Nc1cc2c3ccccc3ccc2c2ccccc12,·,·,62*,11,·,·,+,+,
O=C(CO)N/N=C/c1cccc(Cl)c1Cl,5,1,1,-2,5,·,·,·,
CN(CCc1ccccc1)C(=O)c1cccc(NC(=O)Cc2cccc([N+](=O)[O-])c2)c1,2,·,0,2,3,-2,·,·,
CC1=C(C(=O)OCCOC(C)C)C(c2cccnc2)C2=C(CCCC2=O)N1 (stereo not given),-2,·,31*,4,-8,1,+,+,
COc1ccc(NC(=O)C2CCN(S(=O)(=O)c3c(C)noc3C)CC2)cc1,7,0,0,-4,4,-1,·,·,
COc1ccc2c(O)c(-c3c(C)cc(C)cc3C)c(=O)[nH]c2c1,-4,2,46*,17,50,2,-6,-7,
CC(C)(C)C(=O)Nc1ccc2oc(-c3cc(F)c(F)cc3Cl)nc2c1,14,2,53*,19,62,1,70*,47*,
SMILES,Rv3671c protease,RecA splice inh,FBA Mtb inh,GDH-TPI counter-1,Mtb betalactam,Mtb UGM inh,Mtb FBA confirm,GDH-TPI counter-2,others
CCc1c(C)c(C#N)c2[nH]c3ccccc3n2c1=S,-19,-6,30*,11,-14,4,64*,60*,
C[C@@H]1CN([C@H](C)CO)S(=O)(=O)c2ccc(-c3ccc(C#N)cc3)cc2O[C@H]1CN(C)C(=O)Nc1cc(F)ccc1F,·,·,5,13,·,·,·,·,
C/C(O)=c1/cnc2nc3ccccc3n2c1=O,-5,-1,30*,24,-8,0,24,21*,
COc1ccc(N2C(=O)c3ccccc3NC2c2ccc(NC(C)=O)cc2)c(OC)c1 (stereo not given),-2,-5,42*,5,-5,1,91*,64*,
COc1ccc(C(=O)Oc2ccc(N(C)S(=O)(=O)c3ccccc3)cc2)cc1[N+](=O)[O-],0,5,-2,13,86,1,·,·,
C=CCOc1ccc(CNCC2CCCO2)cc1 (stereo not given),10,-1,0,-4,0,1,·,·,
O=C(NCCCCl)C1CC(=O)N(CCc2ccc(F)cc2)C1 (stereo not given),4,-3,0,2,-3,-1,·,·,
Cc1cccn2c(=O)c(C=Nc3ccc(Cl)cc3)c(NCCO)nc12,4,-7,31*,7,-2,-2,66*,45*,
CCOC(=O)Cc1c(C)nc2c(-c3ccccc3)c(-c3ccccc3)[nH]n2c1=O,4,1,72*,16,53,·,58*,41*,
Nc1ccc(-c2nc3ccc(-c4nc5ccccc5o4)cc3[nH]2)cc1,14,-12,84*,57*,94,4,36*,25*,
CCc1cc2c(CN3CCN(Cc4ccccc4)CC3)cc(=O)oc2cc1O,·,-158,97*,7,93,1,113*,93*,
COc1ccccc1N1CCN(C2CCCN(C(=O)CC(F)(F)F)C2)CC1 (stereo not given),-8,-1,0,10,-5,-3,·,·,
S=C(Nc1cccc2ccccc12)NC1CCCCC1,5,4,3,-2,-1,0,·,·,
CCN(Cc1nc2ccccc2c(=O)[nH]1)C(=O)c1cccc(S(=O)(=O)N2CCc3ccccc32)c1,6,·,1,10,-8,-1,·,·,
O=C(O)c1cc(-c2c[nH]c3ccccc23)nc2cc3ccccc3cc12,5,-8,55*,17,25,1,75*,75*,
O=C(O)c1ccc(Nc2c3ccccc3nc3ccccc23)cc1,2,-1,98*,-1,10,-1,+,+,
O=C(O)CC(CC(=O)NCC(O)c1ccccc1)c1ccccc1 (stereo not given),-3,-1,0,-6,-4,0,·,·,
Cc1cccc2cc(C#N)c(NCCNC(=O)COc3ccccc3)nc12,1,-17,40*,2,3,-1,102*,89*,

# Source: PubChem BioAssay (several laboratories)
